SMILES strings stand for the structures. Inconclusive results are not listed. A number with no mark means an inactive call. Calls of active or inactive are those of the source. Calls follow the shape of the dose curve; as a rule, active = well fitted inhibition curve with a large enough effect; inconclusive = small, poorly fitted or top-dose-only effect; inactive = flat fitted curve, though single readings scatter.

Experimental findings from PubChem BioAssay (NCATS) are described below.
% is scaled to controls: 0 for no effect and ±100 for the full control effect; potency is read from the fitted curve at half-maximal effect.

Test system in one assay: not listed separately
Nature of the assay: Drug repurposing screens with cells derived from glioblastoma tumor samples (AID 1345199). Also: nearly all actives have a fitted effect of over 40% in size. Particulars: GBM patient neurospheres viability, ATP luminescence, 48 h; at 46 µM (top of the series); tumour line A. The method in brief: (§1)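 Primary testing used CD133+ neurospheres from four GBM patients, seven concentrations, 48 h exposure and ATP-based viability; confirmation added three slower-growing patient lines.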
On to `N#Cc1c(N(CC(=O)O)CC(=O)O)sc(C(=O)O)c1CC(=O)O`, for which the activity, negative = cell killing was -24.3%.
On the same count and under the same terms, next, `CCC[C@H](N[C@@H](C)C(=O)N1[C@@H]2CCCC[C@H]2C[C@H]1C(=O)O)C(=O)OCC`: -33%.
The same measure, in the same setting: next, `O=C(O)c1nc(=O)[nH]c(=O)[nH]1`: -9.41%.

The same assay, now with this note: GBM patient neurospheres viability, ATP luminescence, 48 h; at 46.1 µM (top of the series); tumour line C.
In the case of `COc1cc2c(cc1OC)CC(=O)N(CCCN(C)C[C@H]1Cc3cc(OC)c(OC)cc31)CC2`, the activity, negative = cell killing was -34%.
The same measure, in the same setting: next, `O=C(Nc1cccc2c(=O)cc(-c3nn[nH]n3)oc12)c1ccc(OCCCCc2ccccc2)cc1`: 16%.
On the same count and under the same terms, next, `CS(=O)(=O)c1ccc(C2=C(c3ccccc3)C(=O)OC2)cc1`: -14.3%; `CN1CC(=O)N2C(Cc3c([nH]c4ccccc34)[C@H]2c2ccc3c(c2)OCO3)C1=O` (stereo not given in full): -21.6%.
For `CC(C)CN(C[C@@H](O)[C@H](Cc1ccccc1)NC(=O)O[C@H]1CO[C@H]2OCC[C@H]21)S(=O)(=O)c1ccc(N)cc1`, the activity, negative = cell killing is -17%.
As to `CCC(=O)OCC(=O)[C@@]1(OC(=O)CC)[C@@H](C)C[C@@H]2[C@H]3CCC4=CC(=O)C=C[C@]4(C)[C@@]3(F)[C@@H](O)C[C@@]21C`, the activity, negative = cell killing is 2.82%.
The same measure, in the same setting: next, `N#Cc1c(N(CC(=O)O)CC(=O)O)sc(C(=O)O)c1CC(=O)O`: 4.23%.
Same read-out and setting: next, `CCC[C@H](N[C@@H](C)C(=O)N1[C@@H]2CCCC[C@H]2C[C@H]1C(=O)O)C(=O)OCC`: -16.9%; `CN1CCN2c3ncccc3Cc3ccccc3C2C1` (stereo not given): 14.4%.
On the same count and under the same terms, the same measure for `COc1ccnc(CS(=O)c2nc3ccc(OC(F)F)cc3[nH]2)c1OC` (stereo not given): -15.1%; for `CC(C)(CO)[C@@H](O)C(=O)NCCC(=O)O`: -2.72%; for `CCCCCCCCCCCCCCCC(=O)O[C@H]1[C@@H](O)[C@@H](O)[C@@H]([C@H](NC(=O)[C@@H]2C[C@@H](CCC)CN2C)[C@H](C)Cl)O[C@@H]1SC`: 10.8%.
For the compound `CCCCC(F)(F)[C@@]1(O)CC[C@H]2[C@H](CC(=O)[C@@H]2CCCCCCC(=O)O)O1`, the activity, negative = cell killing was 12%.
With `Fc1ccc(C(c2ccc(F)cc2)N2CCN(CC=Cc3ccccc3)CC2)cc1`, the activity, negative = cell killing was -6.32%.
On the same count and under the same terms, the same measure for `O=C(O)c1nc(=O)[nH]c(=O)[nH]1`: -6.32%.
Same read-out and setting: next, `CC[C@H]1OC(=O)[C@H](C)[C@@H](O[C@H]2C[C@@](C)(OC)[C@@H](O)[C@H](C)O2)[C@H](C)[C@@H](O[C@@H]2O[C@H](C)C[C@H](N(C)C)[C@H]2O)[C@](C)(O)C[C@H](C)C(=NOCOCCOC)[C@H](C)[C@@H](O)[C@]1(C)O`: -6.06%.

Still in this assay, the particulars now being: GBM patient neurospheres viability, ATP luminescence, 48 h; tumour line A.
`O=C(CCCN1CCN(c2ccc(F)cc2)CC1)NC1c2ccccc2CSc2ccccc21` (stereo not given): the Potency is 3.98 µM (active).
Same read-out and setting: the same measure for `COc1cc2c(cc1OC)CC(=O)N(CCCN(C)C[C@H]1Cc3cc(OC)c(OC)cc31)CC2`: 11.2 µM (active); for `CN1CC(=O)N2C(Cc3c([nH]c4ccccc34)[C@H]2c2ccc3c(c2)OCO3)C1=O` (stereo not given in full): 11.2 µM (active).
The same measure, in the same setting: next, `CC(C)CN(C[C@@H](O)[C@H](Cc1ccccc1)NC(=O)O[C@H]1CO[C@H]2OCC[C@H]21)S(=O)(=O)c1ccc(N)cc1`: 17.8 µM (active); `CCC(=O)OCC(=O)[C@@]1(OC(=O)CC)[C@@H](C)C[C@@H]2[C@H]3CCC4=CC(=O)C=C[C@]4(C)[C@@]3(F)[C@@H](O)C[C@@]21C`: 11.2 µM (active).
For the compound `Clc1ccc(COC(Cn2ccnc2)c2ccc(Cl)cc2Cl)c(Cl)c1` (stereo not given), the Potency was 5.62 µM (active).
On the same count and under the same terms, next, `CCCCCCCCCCCCCCCC(=O)O[C@H]1[C@@H](O)[C@@H](O)[C@@H]([C@H](NC(=O)[C@@H]2C[C@@H](CCC)CN2C)[C@H](C)Cl)O[C@@H]1SC`: 17.8 µM (active); `CN(C)CCN(Cc1ccc(Cl)cc1)c1ccccn1`: 10 µM (active); `Fc1ccc(C(c2ccc(F)cc2)N2CCN(CC=Cc3ccccc3)CC2)cc1`: 2.82 µM (active).

The subject of a further assay is astro (control astrocytes). Described as above. Particulars: viability, ATP luminescence, 48 h; series mostly up to 45.9 µM; activity, negative = cell killing: at the top concentration. The essentials: as §1
On to `O=C(CCCN1CCN(c2ccc(F)cc2)CC1)NC1c2ccccc2CSc2ccccc21` (stereo not given), for which the “activity, negative = cell killing” value was -25%.
On the same count and under the same terms, next, `COc1cc2c(cc1OC)CC(=O)N(CCCN(C)C[C@H]1Cc3cc(OC)c(OC)cc31)CC2`: -16.8%.
For the compound `O=C(Nc1cccc2c(=O)cc(-c3nn[nH]n3)oc12)c1ccc(OCCCCc2ccccc2)cc1`, the “activity, negative = cell killing” value was -23.5%.
The same measure, in the same setting: the same measure for `CS(=O)(=O)c1ccc(C2=C(c3ccccc3)C(=O)OC2)cc1`: -12%; for `CN1CC(=O)N2C(Cc3c([nH]c4ccccc34)[C@H]2c2ccc3c(c2)OCO3)C1=O` (stereo not given in full): -26.3%; for `CC(C)CN(C[C@@H](O)[C@H](Cc1ccccc1)NC(=O)O[C@H]1CO[C@H]2OCC[C@H]21)S(=O)(=O)c1ccc(N)cc1`: -20.4%.
In the case of `COc1ccc(-c2nc3ccc(C4=NNC(=O)CC4C)cc3[nH]2)cc1` (stereo not given), the Potency is 11.2 µM (active).
Consider `CCC(=O)OCC(=O)[C@@]1(OC(=O)CC)[C@@H](C)C[C@@H]2[C@H]3CCC4=CC(=O)C=C[C@]4(C)[C@@]3(F)[C@@H](O)C[C@@]21C`, for which the “activity, negative = cell killing” value is -8.5%.
In the case of `N#Cc1c(N(CC(=O)O)CC(=O)O)sc(C(=O)O)c1CC(=O)O`, the “activity, negative = cell killing” value was -9.05%.
Still for that read-out and setting: the same measure for `CC[C@H](C)C(=O)O[C@H]1C[C@H](O)C=C2C=C[C@H](C)[C@H](CC[C@@H](O)C[C@@H](O)CC(=O)O)[C@H]21`: -7.28%; for `CCC[C@H](N[C@@H](C)C(=O)N1[C@@H]2CCCC[C@H]2C[C@H]1C(=O)O)C(=O)OCC`: -16%.
Regarding `CN1CCN2c3ncccc3Cc3ccccc3C2C1` (stereo not given), the “activity, negative = cell killing” value was -26%.
On the same count and under the same terms, the same measure for `COc1ccnc(CS(=O)c2nc3ccc(OC(F)F)cc3[nH]2)c1OC` (stereo not given): -23.6%; for `CC(C)(CO)[C@@H](O)C(=O)NCCC(=O)O`: -12.3%.
The same measure, in the same setting: next, `Clc1ccc(COC(Cn2ccnc2)c2ccc(Cl)cc2Cl)c(Cl)c1` (stereo not given): -29.4% [at 21.2 µM]; `CN(C)CCN(Cc1ccc(Cl)cc1)c1ccccn1`: -7.41% [at 21.2 µM].
In the case of `CCCCC(F)(F)[C@@]1(O)CC[C@H]2[C@H](CC(=O)[C@@H]2CCCCCCC(=O)O)O1`, the “activity, negative = cell killing” value is -27.9%.
For the compound `Fc1ccc(C(c2ccc(F)cc2)N2CCN(CC=Cc3ccccc3)CC2)cc1`, the Potency is 35.5 µM (active).
As to `O=C(O)c1nc(=O)[nH]c(=O)[nH]1`, the “activity, negative = cell killing” value was -8.82%.
The same measure, in the same setting: next, `NS(=O)(=O)c1cc(Cl)c(Cl)c(S(N)(=O)=O)c1`: -9.53% [at 21.2 µM].
Still for that read-out and setting: the same measure for `NCC1CCC(C(=O)O)CC1` (stereo not given): -11.1% [at 21.2 µM]; for `CC[C@H]1OC(=O)[C@H](C)[C@@H](O[C@H]2C[C@@](C)(OC)[C@@H](O)[C@H](C)O2)[C@H](C)[C@@H](O[C@@H]2O[C@H](C)C[C@H](N(C)C)[C@H]2O)[C@](C)(O)C[C@H](C)C(=NOCOCCOC)[C@H](C)[C@@H](O)[C@]1(C)O`: 7.95%.
